# This is a sample that favours compounds with a hit; in the whole collection about 3.2% have one here.
# SSB-PriA inh: blocks PriA binding to SSB C-terminal tail. AlphaScreen SSBct-PriA binding, biotinylated peptide. inhibition, % at 33 µM. actives 0.6% (n = 430,000); in the data active = inhibition mostly above about 37%, no sharp cut-off; inactive = mostly below about 20%;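 note: plate controls were negative control peptide for no effect and reference peptide for full effect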
# FBA Mtb inh: Mtb fructose-bisphosphate aldolase inhibition | actives 2.3% (n = 360,000) | inhibition, % at 1 µM | purified M. tuberculosis FBA, fluorescence read-out | P9WQA3;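 note: 0% = vehicle and 100% = reference inhibitor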
# GDH-TPI counter-1: inhibits GDH-TPI coupling enzymes, artifact for Mtb FBA screen | actives 1.2% (n = 360,000) | GDH-TPI coupled enzyme counterscreen, NADH absorbance | inhibition, % at 4.8 µM | AID 588335; in the data active = inhibition above about 30%;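 note: 0% = DMSO wells and 100% = wells lacking the enzyme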
# Rv3671c protease: inhibits the M. tuberculosis serine protease Rv3671c. P9WHR9. inhibition, % at 5.96 µM. actives 0.048% (n = 320,000). AID 2606; in the data active = inhibition above about 38%;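 note: extracellular domain of Rv3671c used as enzyme; 0% = enzyme with DMSO and 100% = no enzyme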
# Target sequence (P9WHR9 whole entry, looked up, the tested form may be a part): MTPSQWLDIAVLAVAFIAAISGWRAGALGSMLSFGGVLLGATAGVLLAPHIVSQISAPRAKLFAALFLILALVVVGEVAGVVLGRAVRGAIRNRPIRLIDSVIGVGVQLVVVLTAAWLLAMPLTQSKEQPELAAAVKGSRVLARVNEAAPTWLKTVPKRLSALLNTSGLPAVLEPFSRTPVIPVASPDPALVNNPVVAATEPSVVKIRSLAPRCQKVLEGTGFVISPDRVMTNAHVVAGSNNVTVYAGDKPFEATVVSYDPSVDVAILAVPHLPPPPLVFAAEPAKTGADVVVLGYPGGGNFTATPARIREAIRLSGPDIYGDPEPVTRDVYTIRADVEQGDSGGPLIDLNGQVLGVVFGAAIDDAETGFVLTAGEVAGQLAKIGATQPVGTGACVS
# Mtb bLac sens: beta-lactam sensitization of Mtb H37Rv | AID 434955 | M. tuberculosis H37Rv growth with meropenem, percent inhibition | actives 0.27% (n = 330,000) | inhibition, % at 25 µM; call rule not given here;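 note: growth measured after seven days incubation then overnight dye step; 0% = bacteria only wells and 100% = bacteria with antibiotic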
# Mtb UGM inh: inhibitors of M. tuberculosis UDP-galactopyranose mutase. actives 0.06% (n = 320,000). purified UGM, fluorescence polarization probe displacement. inhibition, % at 10 µM. AID 504406; in the data active = inhibition above about 10%, passing the limit was not always enough
# Mtb FBA confirm: Mtb FBA inhibition, confirmed; AID 651616; actives 78% (n = 5,600); inhibition, % at 1 µM; purified M. tuberculosis FBA, fluorescence read-out; shares compounds with FBA Mtb inh;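 note: 0% = vehicle wells and 100% = reference inhibitor wells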
# GDH-TPI counter-2: GDH-TPI inhibition counter-screen for FBA inhibitors; inhibition, % at 1 µM; actives 81% (n = 5,600); shares compounds with FBA Mtb inh; GDH-TPI coupled enzyme counterscreen, fluorescence; in the data active = inhibition above about 10%
# GDH-TPI dose: GDH-TPI dose response counter-screen for Mtb FBA | shares compounds with FBA Mtb inh | GDH-TPI coupled enzyme assay, fluorescence, artifact counterscreen | IC50, µM | actives 79% (n = 170) | AID 652145; call rule not given here
# The depositor's hits bear a star; x = no result given; + = active, no number. Cut-off read from the data, not from the text of the source, unless noted: active = inhibition above about 27%; inactive = the rest.
SMILES,SSB-PriA inh,FBA Mtb inh,GDH-TPI counter-1,Rv3671c protease,Mtb bLac sens,Mtb UGM inh,Mtb FBA confirm,GDH-TPI counter-2,others
O=C(/C=C/c1ccccc1)NC(=S)Nc1ccccc1,-16,27*,25,1,6,-1,6,-1,
O=C(CNc1ccccc1)NN=Cc1c[nH]c2ccccc12,8,x,x,x,x,x,x,x,
Cc1ccn2c(NC3CCCCC3)c(-c3cccc(-c4cccc(Cl)c4)c3)nc2c1,-2,33*,16,-1,99,3,113*,101*,
COc1ccc(C)cc1S(=O)(=O)NCC(c1ccsc1)N1CCOCC1 (stereo not drawn),-9,x,x,x,x,x,x,x,
COc1cccc(C2Nc3ccccc3C(=O)N2Cc2ccccc2)c1 (stereo not drawn),-18,61*,-1,1,3,-3,24,18*,
Cc1cc(=O)oc2cc(OCC(=O)N3CCCC3)ccc12,1,41*,2,8,-1,-4,13,5,GDH-TPI dose=5.3*
CCOC(=O)c1[nH]c2ccc(OC)cc2c1NC(=O)CCN1CCc2ccccc2C1,-8,40*,7,5,-4,-1,87*,83*,
Cc1noc(C)c1CC(=O)OC1CN(c2nc3c(Cl)cccc3s2)C1,11,x,x,x,x,x,x,x,
CC(c1cccs1)N(Cc1ccco1)C(=S)Nc1ccc(F)c(Cl)c1 (stereo not drawn),-5,38*,-5,-2,-3,-1,+,144*,
Cc1ccc(-c2cn3c(n2)SCC3)cc1,4,3,2,-12,-8,-3,x,x,
Nc1c(Cl)cc(Cl)cc1C(=O)OCC(=O)N1CCOCC1,-13,101*,4,9,3,-2,+,+,
COc1ccccc1-n1nnc(C(=O)OCc2cccc(Cl)c2)c1C,-20,x,x,x,x,x,x,x,
CCOc1cccc2sc(NC(=O)Cc3ccc(OC)c(C)c3)nc12,-12,x,x,x,x,x,x,x,
CCc1c(C)nc2n(c1=O)CC(C(=O)NCc1nc(C)no1)CS2 (stereo not drawn),-9,x,x,x,x,x,x,x,
CCOc1ccc(N2C(N)=NC(N)=NC2(C)C)cc1,-5,2,7,-3,-4,0,x,x,
COC(=O)c1cccc(NC(=O)c2cnoc2C)c1,-5,31*,-2,4,1,1,95*,73*,
CCOC1=CC(=Cc2c(N)n3nc(CC(=O)N4CCCCC4)sc3nc2=O)C=CC1=O,-4,x,x,x,x,x,x,x,
Oc1ccc(Cl)cc1C=Nc1ccc2c3c(cccc13)CC2,-7,51*,17,-15,-10,x,35*,19*,
Cc1cc(NC(=O)c2ccccc2C(F)(F)F)n(-c2nc(-c3cccs3)cs2)n1,-2,x,x,x,x,x,x,x,
O=C(Cn1c2ccc(F)cc2c2nc3n(c(=O)c21)CCS3)NCC1CCCO1 (stereo not drawn),-1,30*,9,-19,-10,0,62*,55*,
CCCCc1nc(N2CCOCC2)c(C#N)c2c1COC(C)(C)C2,-7,35*,6,-9,17,-1,-3,-6,
COCc1cc(C)nc(NCCc2ccccc2)c1C#N,-58,72*,6,-3,3,-2,+,182*,
NNC(=O)c1sc(-c2ccccc2)cc1N,7,41*,10,1,-7,1,-1,-3,
Cc1cccn2c(=O)c3cc(C(=O)NCc4ccco4)c(=N)n(C4CCCC4)c3nc12,-4,90*,13,5,2,-2,78*,63*,
NCCn1ncc2c(=O)n(Cc3ccccc3)cnc21,-10,x,x,x,x,x,x,x,
SMILES,SSB-PriA inh,FBA Mtb inh,GDH-TPI counter-1,Rv3671c protease,Mtb bLac sens,Mtb UGM inh,Mtb FBA confirm,GDH-TPI counter-2,others
CCOc1ccc(C(=O)NCC(=O)OCc2csc(-c3ccccc3)n2)cc1,-14,29*,8,-13,5,6,194*,166*,
O=S(=O)(Nc1cnn(CC2COc3ccccc3O2)c1)C1CC1 (stereo not drawn),-13,x,x,x,x,x,x,x,
CC(NC(=O)C12CC3CC(CC(C3)C1)C2)C(=O)NN=CC1=C(N2CCOCC2)/C(=C\c2cccc([N+](=O)[O-])c2)CC1 (stereo not drawn),14,x,x,x,x,x,x,x,
O=C(Nc1ccc(O)c(C(=O)O)c1)Oc1ccccc1,-3,73*,1,-5,16,2,138*,99*,
Cc1cccn2c(=O)c3cc(C(=O)N4CCOCC4)n(C)c3nc12,-2,66*,17,3,-8,-3,-10,-11,
C(=N\n1cnnc1)/c1nc2ccccc2[nH]1,x,74*,20,-3,-4,-2,60*,49*,
Cc1nsc(C(=O)N2CCC[C@H](C)C2)n1,-12,x,x,x,x,x,x,x,
CCN(CC)CCN(Cc1cc2cc3c(cc2[nH]c1=O)OCO3)C(=S)NCCOC,-7,34*,26,0,3,2,32*,32*,
COc1ccc(/C=C/c2ccncc2)cc1OC,-7,10,21,4,3,-1,x,x,
Cc1c(C)c2c(OCC(=O)Nc3cccnc3)cc3c(c2oc1=O)CCC(C)(C)O3,2,7,6,1,2,-3,x,x,
O=C(CSCC(=O)Nc1nc(-c2ccc(Cl)s2)cs1)Nc1nccs1,-9,x,x,x,x,x,x,x,
O=C(NCCCO)c1ccc2[nH]c3ccccc3c2c1,-8,36*,2,5,-2,0,125*,91*,
Cc1nn(CCc2nn[nH]n2)c2nc(-c3ccccc3)cc(C(F)(F)F)c12,-10,40*,5,-6,40,1,+,164*,
COc1ccc(-c2cc(=O)c3ccc(O)cc3o2)cc1OC,x,54*,25,x,x,x,6,4,
Cn1c(C(=O)Nc2ccc(F)c(Cl)c2)cc2c(=O)n3ccccc3nc21,2,x,x,x,x,x,x,x,
CN(C(=O)c1ccncc1)c1nnc(-c2ccccn2)s1,14,48*,-3,4,-10,-1,146*,133*,
CCOc1cc(-c2nc3c(C)cccn3c2NCC2CCCO2)ccc1O (stereo not drawn),x,84*,19,2,-4,-3,131*,108*,
CCn1c(C(C)NC(=O)c2ccc(Cl)cc2)n[nH]c1=S (stereo not drawn),0,40*,-3,4,0,1,107*,86*,
CCOC(=O)c1[nH]c2cc(OC)c(OC)cc2c1NC(=O)CCN1CCSCC1,0,107*,20,0,0,1,126*,115*,
CC(C)CCN(CCC(C)C)CC(O)Cn1c2ccccc2c(=O)c2ccccc21 (stereo not drawn),-10,31*,-2,3,81,-3,45*,35*,

# Screening data from PubChem.
